# Reference: PubChem BioAssay (Tox21)
# Values joined by “and” are separate entries in the source; they are usually repeats but may differ in a detail not shown here. Identical values can stand only once. Where a structure was tested more than once in an assay, its records may differ in their call. Active and inactive are the calls of the source. Entries that show only a call come without a potency. Unless noted, calls come from the whole dose curve; as a rule, active = well fitted curve in the direction sought with a large enough effect in the repeat runs; inconclusive = weak or mixed curves; inactive = no such curve, though single readings can be large; an effect the other way counts as inactive or inconclusive.
# Legend:
# [1] = qHTS assay to identify small molecule antagonists of the thyroid receptor (TR) signaling pathway - cell viability counter screen (AID 743064); note: nearly all actives have a fitted effect of over 50% in size
# Method in brief: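 Fluorescence from CellTiter-Fluor, added after 23.5 h exposure at 37 °C, reported viability of GH3.TRE-Luc cells co-treated with compound and 1 nM T3. Measured in the same wells as the luciferase TR readout.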
# [2] = qHTS assay to identify small molecule antagonists of the thyroid receptor (TR) signaling pathway (AID 743065); note: nearly all actives have a fitted effect of over 55% in size; note: potency is the fitted concentration of half-maximal effect
# Method in brief: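 GH3.TRE-Luc rat pituitary cells carrying two TR response elements driving luciferase were plated for 4 h, given compound plus 1 nM T3 (final), and incubated 23.5 h at 37 C. ONE-Glo luminescence measured reporter inhibition; CellTiter-Fluor fluorescence tracked cytotoxicity.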
# [3] = system: thyroid hormone receptor (rat, GH3 cells); assay: qHTS assay to identify small molecule agonists of the thyroid receptor (TR) signaling pathway (AID 743066; calls by dose curve)
# [4] = target: Estrogen receptor (Homo sapiens) (UniProt P03372); assay: qHTS assay to identify small molecule antagonists of the estrogen receptor alpha (ER-alpha) signaling pathway (AID 743069; active = well fitted curve in the direction sought with a large enough effect in the signal ratio in the repeat runs, not every such curve was filed as active; inconclusive = weak or mixed curves, or effect the other way; inactive = no such curve, though single readings can be large or run the other way; the % refers to the signal ratio; note: potency is the fitted concentration of half-maximal effect)
# Method in brief: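 HEK293 cells stably carrying an ER-alpha-UAS-bla beta-lactamase reporter were pre-cultured overnight in 2% charcoal-stripped FBS medium. Test compounds in DMSO were added together with 17beta-estradiol for 18 hr at 37C. Read-out was fluorescence after 2 hr with LiveBLAzer B/G FRET substrate at room temperature.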
# [5] = qHTS assay to identify small molecule antagonists of the estrogen receptor alpha (ER-alpha) signaling pathway - cell viability counter screen (AID 743074; calls by dose curve; note: nearly all actives have a fitted effect of over 45% in size)
# [6] = target: Estrogen receptor (Homo sapiens) (UniProt P03372); assay: qHTS assay to identify small molecule agonists of the estrogen receptor alpha (ER-alpha) signaling pathway (AID 743075; calls by dose curve; note: potency is the fitted concentration of half-maximal effect)
# [7] = target: Estrogen receptor (Homo sapiens) (UniProt P03372); assay: qHTS assay to identify small molecule agonists of the estrogen receptor alpha (ER-alpha) signaling pathway using the BG1 cell line (AID 743079); note: nearly all actives have a fitted effect of over 20% in size; note: potency is the fitted concentration of half-maximal effect
# [8] = qHTS assay to identify small molecule antagonists of the estrogen receptor alpha (ER-alpha) signaling pathway using the BG1 cell line (AID 743080; calls by dose curve;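 note: BG1 cells stimulated with 17beta-estradiol alongside compound; series mostly up to about 70 µM; nearly all actives have a fitted effect of over 25% in size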)
# Method in brief: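 BG1-Luc-4E2 cells (endogenous full-length ER-alpha, stable 4×ERE-luciferase) were starved 5 days in phenol-red-free medium with 10% charcoal-stripped FBS, plated 24 h, then given compound plus 17beta-estradiol for 21.5 h at 37 C; ONE-Glo luminescence read after 30 min.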
# [9] = qHTS assay to identify small molecule antagonists of the estrogen receptor alpha (ER-alpha) signaling pathway using the BG1 cell line - cell viability counter screen (AID 743081);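 note: compound given together with 17beta-estradiol as the ER stimulus; series mostly up to about 70 µM; nearly all actives have a fitted effect of over 45% in size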
# Aromatase (Homo sapiens) = Aromatase (Homo sapiens) (UniProt P11511); assay: qHTS assay to identify aromatase inhibitors (AID 743083); note: nearly all actives have a fitted effect of over 55% in size; note: potency is the fitted concentration of half-maximal effect
# [10] = qHTS assay to identify aromatase inhibitors - cell viability counter screen (AID 743084);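 note: cells stimulated with testosterone during compound exposure; nearly all actives have a fitted effect of over 55% in size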
# [11] = target: Aryl hydrocarbon receptor (Homo sapiens) (UniProt P35869); assay: qHTS assay to identify small molecule that activate the aryl hydrocarbon receptor (AhR) signaling pathway (AID 743085); note: nearly all actives have a fitted effect of over 15% in size; note: potency is the fitted concentration of half-maximal effect;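 for activation: HG2L7.5c1 human HepG2 liver cells with stably integrated DRE-driven firefly reporter; series mostly up to about 70 µM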
# Method in brief: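 Cell line HG2L7.5c1 (human hepatoma, 20× DRE-luc). Plated, 5 h 37C, compound/DMSO added, 24 h 37C. CellTiter-Fluor 30 min 37C → fluorescence; then ONE-Glo 30 min RT → luminescence.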
# [12] = qHTS assay to identify small molecule that activate the aryl hydrocarbon receptor (AhR) signaling pathway - cell viability counter screen (AID 743086);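 note: HepG2 liver cells carrying the AhR DRE luciferase reporter; series mostly up to about 70 µM; nearly all actives have a fitted effect of over 45% in size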
# Method in brief: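 HepG2-AhR-luc (HG2L7.5c1) cells, 4000/well, were preincubated 5 h at 37C, exposed to compound in qHTS format for 24 hr at 37C, then given CellTiter-Fluor for 30 min; viability was read as fluorescence in the reporter wells.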
# [13] = qHTS assay for small molecule agonists of the antioxidant response element (ARE) signaling pathway - cell viability counter screen (AID 743203; calls by dose curve; note: nearly all actives have a fitted effect of over 55% in size; note: potency is the fitted concentration of half-maximal effect)
# Method in brief: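 CellSensor ARE-bla HepG2 cells, 2,000 per well, rested 5 hrs at 37C/5% CO2, then exposed to compound in DMSO for 16 hrs; viability read as CellTiter-Glo luminescence after 30 min at room temperature, in the reporter wells.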
# [14] = qHTS assay for small molecule activators of the heat shock response signaling pathway - cell viability counter screen (AID 743209); note: nearly all actives have a fitted effect of over 50% in size
# Method in brief: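 CellSensor HSE-bla HeLa cells, plated overnight at 37 C/5% CO2, were exposed to compounds in DMSO for 5 h at 37 C. Viability was then read in the same wells by CellTiter-Glo luminescence after 30 min at room temperature.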
# [15] = qHTS assay for small molecule activators of the heat shock response signaling pathway (AID 743210; active = well fitted activation curve with a large enough effect in the signal ratio in the repeat runs, with a control signal flat, not every such curve was filed as active; inconclusive = weak or mixed curves; the % refers to the signal ratio; note: series mostly up to about 63 µM)
# Method in brief: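 HSE-bla HeLa cells (beta-lactamase reporter under heat shock response elements) were exposed to compounds for 5 h at 37 C, then loaded with LiveBLAzer B/G FRET substrate for 2.5 h at room temperature before fluorescence reading.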
# [16] = qHTS assay to identify small molecule antagonists of the peroxisome proliferator-activated receptor gamma (PPARg) signaling pathway - cell viability counter screen (AID 743194); conditions: Potency: co-treated with 50 nM rosiglitazone unless noted; note: nearly all actives have a fitted effect of over 55% in size
# Method in brief: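 PPARg-UAS-bla HEK293H cells were plated, rested 5 h at 37 C, then treated with compounds plus rosiglitazone (50 nM final) for 17 h at 37 C; viability was then read by CellTiter-Glo luminescence after 30 min at room temperature.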
# [17] = target: Peroxisome proliferator-activated receptor gamma (Homo sapiens) (UniProt P37231); assay: qHTS assay to identify small molecule agonists of the peroxisome proliferator-activated receptor gamma (PPARg) signaling pathway (AID 743094; active = well fitted activation curve with a large enough effect in the signal ratio in the repeat runs, not every such curve was filed as active; inconclusive = weak or mixed curves, or effect the other way; inactive = no such curve, though single readings can be large or run the other way; the % refers to the signal ratio)
# Method in brief: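 GeneBLAzer PPARg UAS-bla HEK293H cells carrying a stably integrated beta-lactamase reporter were pre-incubated 5 h at 37C, then exposed to compounds in DMSO for 17 h at 37C; LiveBLAzer B/G FRET substrate was added for 1 h at room temperature and fluorescence read.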
# [18] = target: Peroxisome proliferator-activated receptor gamma (Homo sapiens) (UniProt P37231); assay: qHTS assay to identify small molecule antagonists of the peroxisome proliferator-activated receptor gamma (PPARg) signaling pathway (AID 743191; calls by dose curve; note: series mostly up to about 63 µM; nearly all actives have a fitted effect of over 30% in size)
# Method in brief: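 GeneBLAzer PPARg UAS-bla HEK293H cells carrying a UAS-driven beta-lactamase reporter were plated at 3000 cells/well, preincubated 5 h at 37C, then given compound for 17 h at 37C; LiveBLAzer B/G FRET substrate was read after 1 h at room temperature.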
# [19] = qHTS assay for small molecule agonists of the antioxidant response element (ARE) signaling pathway (AID 743202; active = well fitted activation curve with a large enough effect in the signal ratio in the repeat runs, not every such curve was filed as active; inconclusive = weak or mixed curves, or effect the other way; inactive = no such curve, though single readings can be large or run the other way; the % refers to the signal ratio)
# Method in brief: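 Read-out: LiveBLAzer B/G FRET substrate fluorescence after 2 h at room temperature, following 16 h compound treatment at 37 C of HepG2 cells carrying an ARE-driven beta-lactamase reporter.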
# Chain of Aryl hydrocarbon receptor (Homo sapiens) (P35869 whole entry, looked up): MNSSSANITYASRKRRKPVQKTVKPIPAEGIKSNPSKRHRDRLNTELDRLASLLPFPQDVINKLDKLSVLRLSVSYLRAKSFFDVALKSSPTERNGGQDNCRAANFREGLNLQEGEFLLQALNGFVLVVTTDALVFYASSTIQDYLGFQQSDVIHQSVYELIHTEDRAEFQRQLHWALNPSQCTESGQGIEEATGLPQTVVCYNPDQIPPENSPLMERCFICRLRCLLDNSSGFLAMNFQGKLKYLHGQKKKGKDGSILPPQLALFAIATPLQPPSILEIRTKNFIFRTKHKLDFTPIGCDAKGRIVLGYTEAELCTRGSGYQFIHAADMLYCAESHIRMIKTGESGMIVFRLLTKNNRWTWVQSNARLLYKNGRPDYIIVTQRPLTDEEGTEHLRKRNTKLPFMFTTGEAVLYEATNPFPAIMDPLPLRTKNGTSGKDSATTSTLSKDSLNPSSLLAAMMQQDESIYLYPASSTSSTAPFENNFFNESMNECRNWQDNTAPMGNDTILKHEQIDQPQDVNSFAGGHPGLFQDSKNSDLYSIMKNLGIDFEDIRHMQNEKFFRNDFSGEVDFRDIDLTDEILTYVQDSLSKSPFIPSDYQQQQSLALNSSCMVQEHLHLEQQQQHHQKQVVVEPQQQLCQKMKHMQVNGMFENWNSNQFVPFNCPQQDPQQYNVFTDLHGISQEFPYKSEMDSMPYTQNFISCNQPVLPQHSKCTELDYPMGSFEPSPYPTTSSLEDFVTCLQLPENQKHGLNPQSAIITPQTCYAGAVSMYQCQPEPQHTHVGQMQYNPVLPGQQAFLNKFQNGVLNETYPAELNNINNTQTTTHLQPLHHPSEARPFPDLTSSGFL
# Chain of Peroxisome proliferator-activated receptor gamma (Homo sapiens) (P37231 whole entry, looked up): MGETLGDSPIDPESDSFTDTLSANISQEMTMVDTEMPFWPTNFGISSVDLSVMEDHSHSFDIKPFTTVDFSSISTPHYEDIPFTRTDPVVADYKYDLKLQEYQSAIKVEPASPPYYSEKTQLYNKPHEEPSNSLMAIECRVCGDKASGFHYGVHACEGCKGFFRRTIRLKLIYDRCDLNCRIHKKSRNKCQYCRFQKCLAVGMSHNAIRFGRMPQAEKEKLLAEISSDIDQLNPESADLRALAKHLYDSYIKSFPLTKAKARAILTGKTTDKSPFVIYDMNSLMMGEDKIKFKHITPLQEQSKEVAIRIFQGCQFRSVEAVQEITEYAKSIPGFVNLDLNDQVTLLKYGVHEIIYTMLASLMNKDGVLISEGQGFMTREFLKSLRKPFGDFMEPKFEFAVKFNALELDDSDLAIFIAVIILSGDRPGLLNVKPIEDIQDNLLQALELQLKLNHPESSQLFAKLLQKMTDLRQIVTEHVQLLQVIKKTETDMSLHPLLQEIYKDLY
# Chain of Aromatase (Homo sapiens) (P11511 whole entry, looked up): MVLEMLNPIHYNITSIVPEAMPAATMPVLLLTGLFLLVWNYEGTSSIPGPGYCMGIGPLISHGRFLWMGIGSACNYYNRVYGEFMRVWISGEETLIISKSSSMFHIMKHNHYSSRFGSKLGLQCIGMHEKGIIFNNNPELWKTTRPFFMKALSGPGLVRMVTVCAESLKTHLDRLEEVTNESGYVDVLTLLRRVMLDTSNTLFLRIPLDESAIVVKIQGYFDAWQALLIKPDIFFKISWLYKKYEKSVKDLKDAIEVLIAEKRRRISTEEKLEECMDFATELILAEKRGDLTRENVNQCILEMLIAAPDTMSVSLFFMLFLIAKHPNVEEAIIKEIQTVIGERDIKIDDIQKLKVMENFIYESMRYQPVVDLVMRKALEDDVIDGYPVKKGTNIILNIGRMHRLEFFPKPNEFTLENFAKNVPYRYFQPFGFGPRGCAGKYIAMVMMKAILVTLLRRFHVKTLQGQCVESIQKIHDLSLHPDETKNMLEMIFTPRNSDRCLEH
# Chain of Estrogen receptor (Homo sapiens) (P03372 whole entry, looked up): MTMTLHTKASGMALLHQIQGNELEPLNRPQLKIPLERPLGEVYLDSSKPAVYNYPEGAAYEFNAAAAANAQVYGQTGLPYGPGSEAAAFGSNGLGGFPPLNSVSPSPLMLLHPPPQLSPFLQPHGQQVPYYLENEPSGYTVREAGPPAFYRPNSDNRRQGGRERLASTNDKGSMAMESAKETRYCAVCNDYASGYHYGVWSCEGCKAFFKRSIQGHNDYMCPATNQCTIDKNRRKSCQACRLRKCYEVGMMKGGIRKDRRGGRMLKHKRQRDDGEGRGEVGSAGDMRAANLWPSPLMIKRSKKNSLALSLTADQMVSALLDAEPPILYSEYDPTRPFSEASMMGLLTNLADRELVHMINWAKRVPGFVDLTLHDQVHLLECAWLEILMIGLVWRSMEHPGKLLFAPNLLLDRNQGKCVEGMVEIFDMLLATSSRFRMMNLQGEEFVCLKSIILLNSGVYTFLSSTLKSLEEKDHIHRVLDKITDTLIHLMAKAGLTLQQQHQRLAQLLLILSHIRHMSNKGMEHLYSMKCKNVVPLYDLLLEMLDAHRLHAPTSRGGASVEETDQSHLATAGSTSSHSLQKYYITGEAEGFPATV
SMILES,Potency [1],Potency [2],Potency [3],Potency [4],Potency [5],Potency [6],Potency [7],Potency [8],Potency [9],Potency (Aromatase (Homo sapiens)),Potency [10],Potency [11],Potency [12],Potency [13],Potency [14],Potency [15],Potency [16],Potency [17],Potency [18],Potency [19]
O=P(Oc1ccccc1)(Oc1ccccc1)Oc1ccccc1,inactive,inactive,inactive,inactive,inactive,inactive,6.08 µM (active),inactive,inactive,inactive,inactive,inactive,inactive,inactive,inactive,inactive,,,,
Nc1ccc(-c2ccccc2)cc1,inactive,inactive,inactive,inactive,inactive,inactive,25 nM (active) and 10.9 µM (active),,inactive,inactive,inactive,9.69 µM (active),inactive,inactive,inactive,inactive,inactive,,,
O=[N+]([O-])c1cccc2ccccc12,inactive,inactive,inactive,inactive,inactive,inactive,inactive,inactive,inactive,inactive,inactive,inactive,inactive,inactive,inactive,inactive,inactive,inactive,inactive,
Clc1nc(Cl)nc(Cl)n1,inactive,inactive,inactive,inactive,inactive,inactive,,inactive,inactive,inactive,inactive,inactive,inactive,inactive,inactive,inactive,inactive,inactive,inactive,inactive
CCN(CC)C(=O)SCc1ccc(Cl)cc1,inactive,inactive,inactive,inactive,inactive,inactive,inactive,inactive,inactive,inactive,inactive,inactive,inactive,inactive,inactive,inactive,inactive,inactive,inactive,inactive
NCc1cccnc1,inactive,inactive,inactive,inactive,inactive,inactive,inactive,inactive,inactive,inactive,inactive,inactive,inactive,inactive,inactive,inactive,inactive,inactive,inactive,inactive
COP(=S)(OC)Oc1ccc([N+](=O)[O-])cc1,inactive,inactive,inactive,inactive,inactive,inactive,48.6 µM (active) and inactive,inactive,inactive,inactive,inactive,inactive,inactive,inactive,inactive,inactive,inactive,inactive,,
O=P(O)(O)CCCl,inactive,inactive,inactive,inactive,inactive,inactive,inactive,inactive,inactive,inactive,inactive,inactive,inactive,inactive,inactive,inactive,inactive,inactive,inactive,inactive
CCN(CC)C(=O)/C(Cl)=C(\C)OP(=O)(OC)OC,inactive,inactive,inactive,inactive,inactive,inactive,inactive,inactive,inactive,inactive,inactive,inactive,inactive,inactive,inactive,inactive,inactive,,,
Nc1ccncc1,inactive,inactive,inactive,inactive,inactive,inactive,inactive,inactive,inactive,inactive,inactive,inactive,inactive,inactive,inactive,,inactive,,,inactive
CCOCN(C(=O)CCl)c1c(C)cccc1CC,inactive,64.8 µM (active) and 61.1 µM (active),inactive,24.5 µM [inconclusive] (active),inactive,inactive,inactive,inactive,inactive,28.9 µM (active) and 54.5 µM (active),,inactive,inactive,14.5 µM (active) and 21.7 µM (active),,,inactive,,,
Nn1cnnc1,inactive,inactive,inactive,inactive,inactive,inactive,inactive,inactive,inactive,inactive,inactive,inactive,inactive,inactive,inactive,inactive,inactive,inactive,inactive,inactive
C=C(C)C(=O)OCC1CO1 (stereo not drawn),inactive,inactive,inactive,inactive,inactive,inactive,inactive,inactive,inactive,inactive,inactive,inactive,inactive,inactive,inactive,inactive,inactive,,inactive,
CC(C)c1ccc(CO)cc1,inactive,inactive,inactive,inactive,inactive,43.7 µM [inconclusive] (active) and inactive,54.5 µM (active) and inactive,inactive,inactive,inactive,inactive,,inactive,inactive,inactive,inactive,inactive,inactive,,inactive
CCCCN(CCCC)N=O,inactive,inactive,inactive,inactive,inactive,inactive,inactive,inactive,inactive,inactive,inactive,inactive,inactive,inactive,inactive,inactive,inactive,inactive,inactive,inactive
CCC(C)(C)c1ccc(O)cc1,inactive,inactive,inactive,inactive,inactive,inactive and 15.7 µM [inconclusive] (active) and 55 µM [activator] (active),17.4 µM (active) and 24.3 µM (active),inactive,inactive,inactive,inactive,inactive,inactive,inactive,inactive,inactive,inactive,,inactive,
CC(C)NC(C)C,inactive,inactive,inactive,inactive,inactive,inactive,inactive,inactive,inactive,inactive,inactive,inactive,inactive,inactive,inactive,,inactive,,inactive,
OCC(O)CO,inactive,inactive,inactive,inactive,inactive,inactive,inactive,inactive,inactive,inactive,inactive,inactive,inactive,inactive,inactive,inactive,inactive,,inactive,
Nc1cccnc1,inactive,inactive,inactive,inactive,inactive,inactive,inactive,inactive,inactive,inactive,inactive,inactive,inactive,inactive,inactive,inactive,inactive,,inactive,
CCCCCCOC(=O)c1ccccc1C(=O)OCCCCCC,inactive,inactive,inactive,inactive,inactive,inactive,inactive,inactive,inactive,inactive,inactive,inactive,inactive,inactive,inactive,inactive,inactive,,inactive,
CNC(=O)N(C)c1nnc(C(C)(C)C)s1,inactive,inactive,inactive,inactive,inactive,inactive,inactive,inactive,inactive,inactive,inactive,inactive,inactive,inactive,inactive,inactive,inactive,,inactive,
O=S(=O)(Oc1ccc(Cl)cc1)c1ccc(Cl)cc1,inactive,inactive,inactive,inactive,inactive,inactive,inactive,inactive,inactive,inactive,inactive,inactive,inactive,inactive,inactive,inactive,inactive,inactive,inactive,inactive
CCN(N=O)C(N)=O,inactive,inactive,inactive,inactive,inactive,inactive,inactive,inactive,inactive,inactive,inactive,inactive,inactive,inactive,inactive,inactive,inactive,inactive,inactive,
COc1ccc(C=O)cc1,inactive,inactive,inactive,inactive,inactive,inactive,inactive,inactive,inactive,inactive,inactive,inactive,inactive,inactive,inactive,inactive,inactive,inactive,inactive,inactive
COC(=O)c1sccc1S(=O)(=O)NC(=O)Nc1nc(C)nc(OC)n1,inactive,inactive,inactive,inactive,inactive,inactive,inactive,inactive,inactive,inactive,inactive,inactive,inactive,inactive,inactive,inactive,,inactive,inactive,
NC(=S)Nc1ccccc1,inactive,inactive,inactive,inactive,inactive,inactive,inactive,inactive,inactive,inactive,inactive,inactive,inactive,inactive,inactive,inactive,inactive,inactive,inactive,
O=C(NC(=O)c1c(F)cccc1F)Nc1ccc(Cl)cc1,inactive,inactive,inactive,inactive,inactive,inactive,inactive and 2.43 µM (active),,inactive,inactive,inactive,97.1 nM (active) and 611 nM (active),inactive,inactive,inactive,inactive,inactive,,inactive,inactive
Nc1c(Cl)cc([N+](=O)[O-])cc1Cl,inactive,inactive,inactive,inactive,inactive,inactive,inactive,inactive,inactive,inactive,inactive,inactive,inactive,inactive,inactive,inactive,inactive,inactive,inactive,inactive
